Reference: PubChem BioAssay
Active and inactive are the calls of the source. Unless noted, the rule behind the calls is not given here.

Tests used:
[1] = circadian clock period modulators, cell-based, LOPAC library, luminescence reporter (AID 2774); conditions: circadian reporter cells, at 7 µM, actives lie on both sides;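 note: values are relative to mean of DMSO wells on each plate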
[2] = tested on: Hepatitis C virus NS3 helicase; test: HCV NS3 helicase inhibitors, primary screen, biochemical, fluorescence polarization, LOPAC1280 library (AID 687035; in the data active = inhibition above about 37%); conditions: Purified HCV NS3 helicase, Cy5-dT15 ssDNA binding fluorescence polarization; stronger effect = higher value; concentration not given here
[3] = Cy5 fluorescence quenching or enhancement artefacts, artefact control for HCV NS3 helicase inhibitor project, biochemical, LOPAC1280 (AID 687037); conditions: Cy5-DNA-NS3h complex fluorescence interference counterscreen
[4] = sensitizers of A549 cells to miR-34 induction, primary screen, imaging, A549 dox-inducible miR-34, nuclei and caspase counts (AID 1347080;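 active = compounds whose cell count with miR-34 switched on is under 0.7 times the count with it off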); conditions: A549 miR-34 inducible, Hoechst nuclei count, 48 h
[5] = phospholipid biosynthesis inhibitors in animal cells, primary screen, cell-based, LOPAC library, screen 4 (AID 1347384); conditions: phospholipid biosynthesis inhibition screen, at 10 µM
[6] = viability rescue of complex I mutant cybrids, primary screen, cell-based, galactose medium, ATP luminescence (AID 1645843;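 active = z-score of at least 1.8 in each of two replicates, scored against plate mean and spread of sample wells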;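 note: positive z means more ATP and so rescue of galactose-driven cybrid death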); conditions: complex I mutant cybrid cells, 72 h, stronger effect = higher value
[7] = stronger effect = lower value, cell number ratio, induced over uninduced
[8] = measured here: relative caspase fold change +Dox/-Dox
[9] = measured here: total cells with miR-34 induction, stronger effect = lower value
[10] = measured here: total cells without miR-34 induction

| SMILES | period change [1] | inhibition [2] | fluorescence ratio (interference) [3] | fold change [4, 7] | fold change [4, 8] | cell count [4, 9] | cell count [4, 10] | outcome [5] | z-score [6] |
| --- | --- | --- | --- | --- | --- | --- | --- | --- | --- |
| CNc1ncnc2c1ncn2[C@@H]1O[C@H](CO)[C@H](O)C1O (some centres not stated) | -0.015 h (inactive) | -2% (inactive) | 1 (inactive) | 1.08 (inactive) | 1.05 | 10300 | 9460 | inactive | 0.765 (inactive) |
| CC(=O)N[C@H](C(=O)O)C(C)(C)SN=O | 0.185 h (inactive) | -4% (inactive) | 1 (inactive) | 1.07 (inactive) | 1.19 | 11100 | 10400 | inactive | -0.22 (inactive) |
| NOCC(=O)O | -0.075 h (inactive) | -1% (inactive) | 1 (inactive) | 1.12 (inactive) | 1.94 | 9990 | 8920 | inactive | 0.555 (inactive) |
| O=C(O)C1CN(CCCP(=O)(O)O)CCN1 (configuration not stated) | 0.255 h (inactive) | 1% (inactive) | 1 (inactive) | 0.99 (inactive) | 1.52 | 10000 | 10100 | inactive | 0.45 (inactive) |
| CSc1nc(N)c2ncn([C@@H]3O[C@H](COP(=O)(O)OP(=O)(O)OP(=O)(O)O)[C@H](O)C3O)c2n1 (some centres not stated) | -0.07 h (inactive) | 41% (active) | 1 (inactive) | 0.981 (inactive) | 2.88 | 9690 | 9880 | inactive | 1.04 (inactive) |
| CCC(=O)N1CCN(C(=O)c2ccccc2)CC1 | -0.115 h (inactive) | -1% (inactive) | 1.1 (inactive) | 0.906 (inactive) | 1.03 | 9050 | 9990 | inactive | 0.245 (inactive) |
| O=c1[nH]c2cc(Cl)ccc2c(O)c1-c1ccc(Oc2ccccc2)cc1 | -0.015 h (inactive) | -2% (inactive) | 1 (inactive) | 1.06 (inactive) | 0.974 | 10400 | 9850 | inactive | 0.965 (inactive) |
| NCC(O)C1CCCCCCC1 (configuration not stated) | -0.04 h (inactive) | -3% (inactive) | 1 (inactive) | 0.963 (inactive) | 1.08 | 9960 | 10300 | inactive | 0.085 (inactive) |
| Nc1cc(Cl)c(NC2=NCCN2)c(Cl)c1 | 0.07 h (inactive) | -4% (inactive) | 0.9 (inactive) | 1.02 (inactive) | 1.68 | 11100 | 10900 | inactive | 0.705 (inactive) |
| C[C@H]1CC2C3CCC4=CC(=O)C=C[C@]4(C)[C@@]3(Cl)[C@@H](O)C[C@]2(C)[C@@]1(O)C(=O)CO (some centres not stated) | -0.07 h (inactive) | -3% (inactive) | 1 (inactive) | 0.918 (inactive) | 1.96 | 7200 | 7840 | inactive | 1.25 (inactive) |
| CCCn1c(=O)[nH]c(=O)c2[nH]cnc21 | 0.09 h (inactive) | -1% (inactive) | 1 (inactive) | 0.996 (inactive) | 1.45 | 9630 | 9670 | inactive | 0.47 (inactive) |
| OCC1O[C@H](O)C(Cl)C(O)C1O (some centres not stated) | 0.3 h (inactive) | -1% (inactive) | 1 (inactive) | 0.973 (inactive) | 1.54 | 9780 | 10100 | inactive | -0.395 (inactive) |
| CN1CCc2ccccc2Cc2[nH]c3ccccc3c2CC1 | -0.08 h (inactive) | -2% (inactive) | 1 (inactive) | 1.04 (inactive) | 0.882 | 9860 | 9460 | inactive | -0.35 (inactive) |
| CC(C)C[C@H](NC(=O)C1OC1C(=O)O)C(=O)NCCCCN=C(N)N (some centres not stated) | -0.035 h (inactive) | 0% (inactive) | 1 (inactive) | 0.999 (inactive) | 1.62 | 9550 | 9560 | inactive | 0.15 (inactive) |
| CCCCOC(=O)NS(=O)(=O)c1sc(CC(C)C)cc1-c1ccc(Cn2c(CC)nc3c(C)cc(C)nc32)cc1 | -0.005 h (inactive) | -1% (inactive) | 1 (inactive) | 0.772 (inactive) | 0.69 | 4700 | 6080 | inactive | -1.28 (inactive) |
| Cc1cccc(C2CN(C)CCc3c2cc(O)c(O)c3Cl)c1 (configuration not stated) | 0.11 h (inactive) | -4% (inactive) | 1 (inactive) | 0.998 (inactive) | 1.65 | 6330 | 6340 | inactive | -1.29 (inactive) |
| NC1C=CC=C(C(=O)O)C1 (configuration not stated) | 0.115 h (inactive) | 0% (inactive) | 1 (inactive) | 1.08 (inactive) | 2.16 | 9940 | 9200 | inactive | 0.355 (inactive) |
| O=c1[nH]ccc2c(O)cccc12 | 0.03 h (inactive) | -3% (inactive) | 0.9 (inactive) | 1.09 (inactive) | 1.24 | 10100 | 9200 | inactive | 0.02 (inactive) |
| NC(CCCP(=O)(O)O)C(=O)O (configuration not stated) | 0.105 h (inactive) | -3% (inactive) | 1 (inactive) | 1.08 (inactive) | 1.92 | 10400 | 9550 | inactive | 0.21 (inactive) |
| O=c1[nH]c(=O)c2nc3ccccc3nc2[nH]1 | -0.07 h (inactive) | -1% (inactive) | 1 (inactive) | 1.04 (inactive) | 1.29 | 8690 | 8380 | inactive | 0.695 (inactive) |
| CC1CN(S(=O)(=O)c2cccc3cnccc23)CCN1 (configuration not stated) | 0.475 h (inactive) | -6% (inactive) | 0.9 (inactive) | 1.09 (inactive) | 0.736 | 11600 | 10600 | inactive | 0.18 (inactive) |
| Cn1c(=O)c2c(nc(/C=C/c3cccc(Cl)c3)n2C)n(C)c1=O | 0.15 h (inactive) | -2% (inactive) | 1 (inactive) | 1.03 (inactive) | 1.2 | 9630 | 9370 | inactive | 1.26 (inactive) |
| Cc1cn([C@H]2C[C@@H](N=[N+]=[N-])[C@@H](CO)O2)c(=O)[nH]c1=O | 0.06 h (inactive) | -1% (inactive) | 0.9 (inactive) | 1.13 (inactive) | 1.91 | 8200 | 7230 | inactive | 0.445 (inactive) |
